According to the supplement of paper PMC5940239:
Values without a mark were called inactive.

Tested on: Madurella mycetomatis MM55
Experiment: percent growth relative to solvent control; higher = less inhibition, active = 20 or less
Conditions: 100 µM; 7 days

Row | SMILES | percent growth
1 | Cc1ccc2cc(C3NC(=O)c4ccccc4N3)c(Cl)nc2c1 (centres undefined) | 139%
2 | COc1ccc(-c2nn(C(C)C)c3ncnc(N)c23)cc1OC | 22.9%
3 | Cc1ccc(-c2cc(C(=O)Nc3cccnc3)c3cc(Br)ccc3n2)cc1 | 90.5%
4 | FC(F)(F)c1nnc2ccc(Cl)nn12 | 116%
5 | Nc1cccnc1Nc1ccc(Cl)cc1 | 80.6%
6 | CCOc1ccc(-c2nc(NC(=O)CS(=O)(=O)c3ccccc3)sc2C)cc1 | 51.4%
7 | FC(F)(F)c1cnc(Sc2nnc(-c3ccncc3)o2)c(Cl)c1 | 82.4%
8 | COc1ccc(Nc2ccccc2NC(=O)c2ccc(O)nc2)cc1 | 85.8%
9 | CC(C)(C)OC(=O)N1CCC(Cn2nc(-c3cnc4ccccc4c3)c3c(N)ncnc32)CC1 | 99.2%
10 | Cc1cc(Cl)c(S(=O)(=O)N2CCCC2)cc1OCC(=O)NC1CCCCC1 | 104%
11 | COc1cc(-c2cc(-c3ccc(S(C)(=O)=O)cc3)cnc2N)ccc1O | 11.2% (active)
12 | Cc1ccccc1C(=O)N1N=C(Nc2ccccc2)SC1(C)C | 93.7%
13 | CN1CCN(S(=O)(=O)c2ccc(-c3ccc4c(Nc5ccc6nn[nH]c6c5)ccnc4c3)cc2)CC1 | 151%
14 | CNc1cc(C)nc(C2CN(C(=O)c3n[nH]c4ccccc34)CCO2)c1 (centres undefined) | 103%
15 | Cc1cc(NC(=O)c2ccc(S(=O)(=O)N(Cc3ccccc3)C(C)C)cc2)no1 | 92.5%
16 | Clc1ccc(CCNc2cc(-c3ccccc3)nc3ncnn23)cc1 | 108%
17 | O=C(NCCN1CCCC1)c1cc(NCCN2CCOCC2)nc2ccc(Cl)cc12 | 85.5%
18 | O=C(NC1CC1)c1ccc(N2CCC(Cc3ccccc3)CC2)nc1 | 104%
19 | COc1cccc(OCC(=O)c2ccc(Br)cc2)c1 | 81.3%
20 | CC(C(=O)N1CCCC1)N1CCN(S(=O)(=O)c2ccc(C(C)(C)C)cc2)CC1 (centres undefined) | 89.9%
21 | O=C(Nc1ccc2c(c1)B(O)OC2)c1ccccc1C(F)(F)F | 150%
22 | CC1CC1C(=O)NC1CCN(CC2(c3ccccc3)CCCCC2)CC1 (centres undefined) | 92.9%
23 | O=C(C1CCN(c2nnnn2-c2ccccc2)CC1)N1CCc2ccccc2C1 | 56.4%

Row | SMILES | percent growth
24 | CO[C@@H](C(=O)N1Cc2[nH]nc(NC(=O)c3ccc(N4CCN(C)CC4)cc3)c2C1)c1ccccc1 | 157%
25 | COC(=O)c1ccc(F)cc1NS(=O)(=O)c1cccc(-c2cnn(Cc3ccccc3)c2)c1 | 118%
26 | CCCn1c(CNc2ccccc2O)nc2ccccc21 | 91.1%
27 | COc1ccc(N(CCc2cccc(C)n2)C(C)=O)cc1 | 101%
28 | Cc1ccc(Oc2ccc(NC(=O)CNc3ccccc3N3CCCC3=O)cc2)cc1 | 107%
29 | N#Cc1ccc(-c2cnc(N)c(-c3ccc(C(N)=O)cc3)n2)cc1 | 64.5%
30 | CC(=O)NCC1CN(c2ccc(-c3ccc(CO)cc3)c(F)c2)C(=O)O1 (centres undefined) | 112%
31 | Cc1cc(O)nc(-n2nc(C)cc2C)n1 | 66.4%
32 | COc1ccc(C2=NCCN2)cc1-c1cn(-c2cccc(C3=NCCN3)c2)nn1 | 94%
33 | CCC(NC(=O)c1ccccc1NC(=O)c1ccc(C)cc1)C(=O)OC (centres undefined) | 98.3%
34 | CNC(=O)CNc1nc(-c2ccccn2)nc2scc(-c3ccccc3)c12 | 30.8%
35 | CC(=O)NC[C@@H]1CN(c2ccc(N3CCOCC3)c(F)c2)C(=O)O1 | 107%
36 | Cn1ccnc1CNCCS(=O)(=O)c1cccc(Nc2ccc(-c3cccc(F)c3)cn2)c1 | 65.7%
37 | CCc1nc2ccc(Cl)cn2c1C(=O)NCc1ccc(N2CCC(c3ccc(OC(F)(F)F)cc3)CC2)cc1 | 126%
38 | NCCCC(N)(C(=O)O)C(F)F (centres undefined) | 133%
39 | FC(F)(F)c1cccc(-c2nc3c(NCc4ccncc4)nccc3[nH]2)c1 | 72.4%
40 | CS(=O)(=O)c1ccc(C(=O)N(CC2CCCO2)c2nc3ccccc3s2)cc1[N+](=O)[O-] (centres undefined) | 110%
41 | NS(=O)(=O)c1cncc(-c2ccc3nccc(-c4cn[nH]c4)c3n2)c1 | 143%
42 | Cc1nc2ccccn2c1C(=O)NCc1ccc(Cl)cc1 | 33.1%
43 | Cc1nnc(NC(=O)c2cn(-c3ccccc3)nc2-c2ccccc2C)o1 | 92.6%
44 | O=[N+]([O-])c1cn2c(n1)OC[C@@H](OCc1ccc(OC(F)(F)F)cc1)C2 | 97.3%
45 | NC(=O)c1cc(-c2ccsc2)ccc1OCCOc1ccccc1 | 103%
46 | Cc1[nH]c2cc(F)cc(F)c2c(=O)c1-c1ccc(Oc2ccc(OC(F)(F)F)cc2)cc1 | 95.7%

Row | SMILES | percent growth
47 | N=C(N)c1ccc(OCCCCCOc2ccc(C(=N)N)cc2)cc1 | 48.7%
48 | O=C1[C@@H](Oc2ccccc2)[C@@H](c2ccc(Cl)cc2)N1CCn1cnc2c(NCc3ccccc3)ncnc21 | 98.5%
49 | Nc1nccc2ccc(Oc3ccncc3)cc12 | 71.5%
50 | O=C(C(Cc1c[nH]c2ccccc12)NS(=O)(=O)c1ccc(Cl)cc1)N1CCCCC1 (centres undefined) | 43.6%
51 | CC1COC2(CCN(c3nc(=O)c4cc(C(F)(F)F)cc([N+](=O)[O-])c4s3)CC2)O1 (centres undefined) | 79.4%
52 | CCNC(=O)C(C)Nc1nc(-c2cccnc2)nc2sc(C)c(C)c12 (centres undefined) | 90.4%
53 | CC(C)(C)c1cnc(NC(=O)c2ccccc2O)s1 | 99.3%
54 | Cc1cc(OCC(=O)Nc2ccc(C(C)C)cc2)n(C)c(=O)c1C#N | 96%
55 | CCCCN(CCCC)c1c(C#N)cc(S(=O)(=O)Nc2ccccc2)cc1C#N | 85.7%
56 | CCCS(=O)(=O)N1CCC(CO)(Cc2ccccc2C(F)(F)F)CC1 | 37.4%
57 | O=C(OCc1ccccc1)N1CCC(c2cc(-c3ccncc3)c(-c3ccc(F)cc3)[nH]2)CC1 | 117%
58 | CCN(CC)C(=O)N1CCN(C)CC1 | 89.3%
59 | CCOC(=O)c1noc(N)c1-c1ccccc1 | 87.2%
60 | O=C(Nc1cccnc1)c1c(O)c2cccc3c2n(c1=O)CC3 | 85.3%
61 | CCCCS(=O)(=O)Nc1ccc2cnn(C)c2c1 | 106%
62 | CCC(C)NC(=O)c1ccc(NC(=O)C2(c3ccccc3)CCCC2)cc1 (centres undefined) | 96.7%
63 | NCCC(O)C(=O)N[C@@H]1C[C@H](N)[C@@H](OC2O[C@H](CN)[C@@H](O)[C@H](O)[C@H]2O)[C@H](O)C1OC1O[C@H](CO)[C@@H](O)[C@H](N)[C@H]1O (some centres undefined) | 102%
64 | N#Cc1nc(-c2ccccc2)oc1S(=O)(=O)c1ccc(Cl)cc1 | 31.4%
65 | CC(C)(C)CN1C(=O)C(c2ccccc2)(c2ccccc2)N=C1N | 66.1%
66 | c1cc(C2=NCCN2)cc(-c2cc(-c3ccc(C4=NCCN4)cc3)no2)c1 | 73.8%
67 | COc1cccc(CC(=O)N2CCC(n3c(C)nc4ccc(F)cc43)CC2)c1 | 118%
68 | CC(C)(C)OC(=O)N1CCN(c2nccc(-c3ccc(-c4ccc(Cl)cc4)s3)n2)CC1 | 103%
69 | COc1cc(C(F)(F)F)nc2ccc(C)c(N)c12 | 77.1%
